# From PubChem BioAssay (NCATS)
# Several values for one entry are separate records, joined by “and”; a condition that tells them apart may be missing. Equal entries are not always repeated. Records with an inconclusive call do not appear. Activity calls are given as the source filed them. Unless noted, calls come from the whole dose curve; as a rule, active = well fitted curve in the direction sought with a large enough effect; inconclusive = small, poorly fitted or top-dose-only effect, or another doubt; inactive = no such curve, though single readings can be large; an effect the other way counts as inactive or inconclusive.
# Tests used:
# [1] = Primary qHTS for inhibitors of nuclear receptor binding SET domain protein 2 (NSD2) in an RCH-ACV wild type WT cells (2C) (AID 1645877); note: % is set by controls: 0 for no effect and ±100 for the full control effect; nearly all actives have a fitted effect of over 70% in size
# [2] = Primary qHTS for inhibitors of nuclear receptor binding SET domain protein 2 (NSD2) in an isogenic RCH-ACV NSD2 p.E1099K mutant (9B) (AID 1645876); note: % is set by controls: 0 for no effect and ±100 for the full control effect; nearly all actives have a fitted effect of over 70% in size
# [3] = biological target: Catechol O-methyltransferase (Homo sapiens) (UniProt P21964); assay: Confirmatory Screen for Target Class Profiling of Small Molecule Inhibitors of Methyltransferases (AID 1745852; calls by dose curve; note: potency is the fitted concentration of half-maximal effect; for activity change, negative = inhibition: % is set by controls: 0 for no effect and ±100 for the full control effect); settings: MTase-Glo luminescence, SAH detection, recombinant enzyme; measured here: COMT max response; stronger effect = lower value
# [4] = biological target: Guanidinoacetate N-methyltransferase (Homo sapiens) (UniProt Q14353); assay: as above; settings: MTase-Glo luminescence, SAH detection, recombinant enzyme; activity change, negative = inhibition: at 57.3 µM (top of the series)
# [5] = biological target: Rap guanine nucleotide exchange factor 3 (Homo sapiens) (UniProt O95398); assay: Confirmatory qHTS for antagonist of cAMP-regulated guanine nucleotide exchange factor 3 (EPAC1) (AID 1645880); note: nearly all actives have a fitted effect of over 55% in size; note: potency is the fitted concentration of half-maximal effect
# Summary of the method: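 Nucleotide exchange uses 100 nM EPAC1, 250 nM RAP1B-BODIPY-GDP and 50 uM GDP, with compounds in a concentration-titration series. After 5 min at room temperature, fluorescence (480 nm ex/540 nm em) is read every 5 min for 30 min. Data are normalized to control ATA and DMSO.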
# [6] = biological target: Rap guanine nucleotide exchange factor 3 (Homo sapiens) (UniProt O95398); assay: Confirmatory qHTS for agonist of cAMP-regulated guanine nucleotide exchange factor 3 (EPAC1) (AID 1645881);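 note: EPAC1 catalysed release of BODIPY-GDP from Rap1B seen as fluorescence loss; 100% = effect of cAMP agonist control; nearly all actives have a fitted effect of over 75% in size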
# [7] = biological target: Rap guanine nucleotide exchange factor 4 (Homo sapiens) (UniProt Q8WZA2); assay: Confirmatory qHTS for agonist of cAMP-regulated guanine nucleotide exchange factor 4 (EPAC2) (AID 1645884);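 note: nucleotide exchange releases bodipy-GDP from Rap1 and this lowers its fluorescence; % is set by controls: 0 for no effect and ±100 for the full control effect; nearly all actives have a fitted effect of over 65% in size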
# [8] = biological target: Rap guanine nucleotide exchange factor 4 (Homo sapiens) (UniProt Q8WZA2); assay: Confirmatory qHTS for antagonist of cAMP-regulated guanine nucleotide exchange factor 4 (EPAC2) (AID 1645885); note: nearly all actives have a fitted effect of over 25% in size; note: potency is the fitted concentration of half-maximal effect; for activity change, negative = inhibition: % is set by controls: 0 for no effect and ±100 for the full control effect
# [9] = biological target: Rap guanine nucleotide exchange factor 3 (Homo sapiens) (UniProt O95398); assay: Counterscreen qHTS for antagonist of cAMP-regulated guanine nucleotide exchange factor 3 (EPAC1) (AID 1645888);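 note: fluorescence loss as bound BODIPY-GDP is released from Rap1B; % of control where 0% means no effect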
# Summary of the method: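 Measured: fluorescence of BODIPY-GDP bound to Rap1B, which falls as exchange proceeds. Conditions include 50 uM competing GDP, 5 and 30 min reads, and a later cAMP challenge for antagonist detection.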
# [10] = biological target: Rap guanine nucleotide exchange factor 3 (Homo sapiens) (UniProt O95398); assay: Counterscreen qHTS for agonist of cAMP-regulated guanine nucleotide exchange factor 3 (EPAC1) (AID 1645889); note: % of control where 0% means no effect; nearly all actives have a fitted effect of over 40% in size
# From the text: Assay Provider (PI): Xiaodong Cheng Ph.D. The University of Texas Medical Branch, […], TX MLPCN Grant: NS066510 In multi-cellular eukaryotic organisms, the effects of cAMP are transduced by two ubiquitously-expressed intracellular cAMP receptors, the classic protein kinase A/cAMP-dependent protein kinase (PKA/cAPK) and the more recently discovered exchange protein directly activated by cAMP/cAMP-regulated guanine nucleotide exchange factor (EPAC/cAMP-GEF). Both PKA and EPAC are ubiquitously expressed in all tissues, and an increase in intracellular cAMP levels will lead to the activation of both PKA and EPAC. […] This qHTS will be used to screen the Molecular Libraries Small Molecule Repository (MLSMR) as a concentration-titration series using the NCGC unique quantitative screening (qHTS) platform to find activators for EPAC1. […] Activators are identified by monitoring the change in fluorescence signal as the exchanged free BODIPY-GDP has a reduced fluorescence compared to Rap1-bound BODIPY-GDP. […]
# EPAC1 Counterscreen PROTOCOL TABLE SEQUENCE No. (e.g., 1, 2, 3, etc.); […] […] Fluorescence. (Read 1), Ex/Em = 480 nm / 540 nm. […] Fluorescence. (Read 2), Ex/Em = 480 nm/ 540 nm. […] Fluorescence. (Read 3), Ex/Em = 480 nm / 540 nm. […] Fluorescence. (Read 4), Ex/Em = 480 nm / 540 nm. […]
# Chain of Catechol O-methyltransferase (Homo sapiens) (P21964 whole entry, looked up): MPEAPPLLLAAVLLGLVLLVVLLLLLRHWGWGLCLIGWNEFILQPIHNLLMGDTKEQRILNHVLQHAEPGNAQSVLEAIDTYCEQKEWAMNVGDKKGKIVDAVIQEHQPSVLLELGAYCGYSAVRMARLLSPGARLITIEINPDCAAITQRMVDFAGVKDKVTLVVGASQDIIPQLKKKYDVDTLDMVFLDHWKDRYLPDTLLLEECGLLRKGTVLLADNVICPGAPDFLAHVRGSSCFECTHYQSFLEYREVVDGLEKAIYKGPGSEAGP
# Chain of Rap guanine nucleotide exchange factor 3 (Homo sapiens) (O95398 whole entry, looked up): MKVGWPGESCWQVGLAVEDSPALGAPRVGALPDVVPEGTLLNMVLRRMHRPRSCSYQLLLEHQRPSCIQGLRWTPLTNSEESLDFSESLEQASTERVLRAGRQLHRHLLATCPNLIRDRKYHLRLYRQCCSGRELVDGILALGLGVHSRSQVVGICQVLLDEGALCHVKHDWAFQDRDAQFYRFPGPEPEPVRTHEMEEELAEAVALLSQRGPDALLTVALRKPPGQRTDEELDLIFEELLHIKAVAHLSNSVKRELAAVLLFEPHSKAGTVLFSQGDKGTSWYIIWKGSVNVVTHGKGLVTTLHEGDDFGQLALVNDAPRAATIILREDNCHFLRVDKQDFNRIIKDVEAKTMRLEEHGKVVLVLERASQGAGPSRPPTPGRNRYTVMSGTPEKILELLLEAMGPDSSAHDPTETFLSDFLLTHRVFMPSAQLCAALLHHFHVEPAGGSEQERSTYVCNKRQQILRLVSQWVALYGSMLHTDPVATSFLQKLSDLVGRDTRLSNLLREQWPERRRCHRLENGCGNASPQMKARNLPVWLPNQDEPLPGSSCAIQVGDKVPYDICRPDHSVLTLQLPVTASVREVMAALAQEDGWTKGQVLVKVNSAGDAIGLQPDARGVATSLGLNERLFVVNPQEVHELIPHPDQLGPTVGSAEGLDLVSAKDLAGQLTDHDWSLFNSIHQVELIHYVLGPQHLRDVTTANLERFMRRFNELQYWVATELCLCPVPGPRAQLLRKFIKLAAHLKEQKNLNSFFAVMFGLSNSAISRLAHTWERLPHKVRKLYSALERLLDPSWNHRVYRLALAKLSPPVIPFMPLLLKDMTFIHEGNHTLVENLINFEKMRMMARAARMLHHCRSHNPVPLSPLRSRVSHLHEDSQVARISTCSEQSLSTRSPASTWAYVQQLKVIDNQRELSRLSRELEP
# Chain of Rap guanine nucleotide exchange factor 4 (Homo sapiens) (Q8WZA2 whole entry, looked up): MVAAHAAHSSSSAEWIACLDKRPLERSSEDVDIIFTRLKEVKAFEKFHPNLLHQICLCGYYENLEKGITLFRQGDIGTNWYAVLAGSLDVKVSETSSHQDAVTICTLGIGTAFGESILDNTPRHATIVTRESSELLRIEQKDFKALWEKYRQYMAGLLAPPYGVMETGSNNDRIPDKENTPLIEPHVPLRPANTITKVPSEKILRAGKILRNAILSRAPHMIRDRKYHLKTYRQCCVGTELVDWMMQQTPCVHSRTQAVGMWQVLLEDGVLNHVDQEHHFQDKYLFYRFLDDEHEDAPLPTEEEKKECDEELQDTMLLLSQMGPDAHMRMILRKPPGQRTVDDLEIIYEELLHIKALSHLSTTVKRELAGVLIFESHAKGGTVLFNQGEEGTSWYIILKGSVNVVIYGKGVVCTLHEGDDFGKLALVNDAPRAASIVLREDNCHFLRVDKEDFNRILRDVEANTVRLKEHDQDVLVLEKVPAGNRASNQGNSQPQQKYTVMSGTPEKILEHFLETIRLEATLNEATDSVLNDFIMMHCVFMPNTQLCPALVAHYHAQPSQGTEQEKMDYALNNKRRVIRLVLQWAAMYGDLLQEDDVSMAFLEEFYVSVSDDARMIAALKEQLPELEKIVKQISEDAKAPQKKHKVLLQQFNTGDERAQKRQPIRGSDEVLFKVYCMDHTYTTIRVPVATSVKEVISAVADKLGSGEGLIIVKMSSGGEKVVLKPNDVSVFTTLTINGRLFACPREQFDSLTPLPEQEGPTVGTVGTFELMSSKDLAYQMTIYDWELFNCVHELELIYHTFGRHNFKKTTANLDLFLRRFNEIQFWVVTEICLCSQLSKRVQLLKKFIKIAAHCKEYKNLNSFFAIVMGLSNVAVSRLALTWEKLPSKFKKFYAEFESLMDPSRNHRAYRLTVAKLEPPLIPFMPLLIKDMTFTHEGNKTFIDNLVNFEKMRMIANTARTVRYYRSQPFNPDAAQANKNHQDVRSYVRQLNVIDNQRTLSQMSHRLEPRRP
structure (smiles),measurement,setting,value
CCCCN(CC)c1nc(C)nc2c1c(C)cn2-c1c(C)cc(C)cc1C,Potency,[1],inactive
CCC1C(=O)OCC1Cc1cncn1C (configuration not stated),Potency,[2],inactive
same,Potency,[1],inactive
NO,activity,[3],3.62%
same,"activity change, negative = inhibition",[4],-5.54%
Oc1ccccc1O,activity,[3],160%
same,"activity change, negative = inhibition",[4],-2.32%
O=[N+]([O-])c1ccc(CNc2nc(NCc3cccc(C(F)(F)F)c3)nc3nc[nH]c23)cc1,activity,[3],-6.92% and 9.66%
same,"activity change, negative = inhibition",[4],-3.71% and 5.72%
COC(=O)c1c(C)[nH]c(C)c1C(=O)c1ccccc1Cc1ccccc1,Potency,[5],inactive
same,Potency,[6],inactive
CCOC(=O)C1=C(C)NC(C)=C(C(=O)OCC)C1c1c(F)c(F)c(F)c(F)c1F,Potency,[6],inactive
same,Potency,[7],inactive
same,Potency,[8],44.1 µM (active)
CN1CCc2cccc3c2C1Cc1ccc(O)c(O)c1-3 (configuration not stated),activity,[3],5.12%
same,"activity change, negative = inhibition",[4],3.98%
COc1cc(OC)c(/C=C2/C(=O)Nc3ccccc32)c(OC)c1,activity,[3],-23%
same,Potency,[4],27.3 µM (active)
O=C1O/C(=C/Br)CCC1c1cccc2ccccc12 (configuration not stated),Potency,[6],inactive
same,Potency,[7],inactive
same,Potency,[8],49.4 µM (active)
O=C1C(SCCO)=C(SCCO)C(=O)c2ccccc21,Potency,[6],inactive
same,Potency,[7],inactive
same,Potency,[8],inactive
same,outcome,[9],inactive
same,activity,[3],-43.3%
same,Potency,[4],4.85 µM (active)
O=C(O)c1cc([N+](=O)[O-])ccc1NCCCc1ccccc1,Potency,[5],inactive
same,Potency,[6],inactive
same,Potency,[7],inactive
CC(C)(C)c1ccc(S(=O)(=O)/C=C/C#N)cc1,activity,[3],0.864%
same,"activity change, negative = inhibition",[4],-1.56%
COc1ccc(/C=C2\COc3ccc(C)cc3C2=O)cc1O,activity,[3],3.43%
same,"activity change, negative = inhibition",[4],-4.7%
COc1ccccc1CNCCCCCCNCCCCCCCCNCCCCCCNCc1ccccc1OC,activity,[3],5.14%
same,Potency,[4],0.153 µM (active)
OCC1O[C@H]([S-])[C@H](O)[C@@H](O)[C@@H]1O.[Au+] (some centres not stated),activity,[3],-38.3%
same,Potency,[4],4.85 µM (active)
N#C/C(=C\c1ccc(O)c(O)c1)C(=O)c1ccc(O)c(O)c1,Potency,[5],0.794 µM (active)
same,Potency,[6],inactive
same,activation,[7],"1.63% [at 17.1 µM, percent relative to cAMP agonist control] (inactive)"
same,"activity change, negative = inhibition",[8],16.6% [at 12.7 µM] (inactive)
same,outcome,[10],inactive
COc1ccc(Br)cc1S(=O)(=O)NC(=O)/C=C/c1ccccc1Cc1ccc2ccccc2c1,activity,[3],3.65%
same,"activity change, negative = inhibition",[4],-3.05%
CC(C)(C=O)Cc1cc(C(C)(C)C)c(O)c(C(C)(C)C)c1,activity,[3],2.63%
same,"activity change, negative = inhibition",[4],1.77%
COC1=C(OC)C(=O)c2ccccc2C1=O,activity,[3],-44.1%
same,Potency,[4],19.3 µM (active)
O=C(O)CNC(=O)C(CS)Cc1ccccc1 (configuration not stated),activity,[3],9.44%
same,"activity change, negative = inhibition",[4],4.59%
O=C1NCc2c1c1c3ccccc3[nH]c1c1[nH]c3ccccc3c21,activity,[3],-23.6%
same,Potency,[4],17.2 µM (active)
C#CCN1C(C)=C(C(=O)OC)C(c2cccc([N+](=O)[O-])c2)C(C(=O)OCC)=C1C (configuration not stated),Potency,[6],inactive
same,Potency,[7],inactive
same,Potency,[8],6.98 µM (active)
Oc1ccc(C2CNCc3sccc32)cc1O (configuration not stated),activity,[3],133%
same,"activity change, negative = inhibition",[4],1.13%
O=Nc1ccc2oc(=O)ccc2c1,activity,[3],0.573%
same,"activity change, negative = inhibition",[4],3.53%
COc1ccc(NC(=O)/C=C/c2ccc(Cl)cc2)cc1,activity,[3],-21.5%
same,Potency,[4],24.3 µM (active)
